Source: PubChem BioAssay (Tox21)
Results filed as inconclusive are left out. Activity calls are given as the source filed them. Calls come from the whole dose curve; as a rule, active = well fitted curve in the direction sought with a large enough effect in the repeat runs; inconclusive = weak or mixed curves; inactive = no such curve, though single readings can be large; an effect the other way counts as inactive or inconclusive.

Assays:
[1] = A CellTox Green Cytotoxicity Assay to monitor cytotoxicity in HEK293 cells - 32 hour (AID 1224881); note: nearly all actives have a fitted effect of over 40% in size; note: potency is the fitted concentration of half-maximal effect
How it was run: (§1)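 Cells (HEK293, 600/well) and dye reagent are dispensed together. After 5 h at 37 C, 23 nL compound is pinned in. Plates stay at 37 C for 40 h with fluorescence read at 0h, 8h, 16h, 24h, 32h and 40h.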

[2] = A CellTox Green Cytotoxicity Assay to monitor cytotoxicity in HepG2 cells - 0 hour (AID 1224882); note: nearly all actives have a fitted effect of over 35% in size
How it was run: (§2)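 Cells and non-lytic dye reagent are dispensed together (600 HepG2 cells/well) and incubated 5 h before DMSO compound transfer. Kinetic fluorescence is then recorded in the same wells during 40 h at 37 C.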

[3] = A CellTox Green Cytotoxicity Assay to monitor cytotoxicity in HepG2 cells - 32 hour (AID 1224883); note: nearly all actives have a fitted effect of over 50% in size; note: potency is the fitted concentration of half-maximal effect
How it was run: as §2

[4] = A CellTox Green Cytotoxicity Assay to monitor cytotoxicity in HEK293 cells - 8 hour (AID 1224884); note: nearly all actives have a fitted effect of over 35% in size; note: potency is the fitted concentration of half-maximal effect
How it was run: as §1

[5] = qHTS RealTime-Glo MT Cell Viability Assay in HepG2 cells - 16 hour (AID 1224885); note: nearly all actives have a fitted effect of over 50% in size; note: potency is the fitted concentration of half-maximal effect
How it was run: (§3)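 Viability was tracked continuously by NanoLuc luminescence from prosubstrate reduced by living HepG2 cells, at successive time points over 40 h of compound exposure. Cells with reagent were preincubated 5 h at 37 °C before compound addition.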

[6] = qHTS RealTime-Glo MT Cell Viability Assay in HEK293 cells - 24 hour (AID 1224886); note: nearly all actives have a fitted effect of over 50% in size; note: potency is the fitted concentration of half-maximal effect
How it was run: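 Viability tracked continuously by luminescence as live cells reduce a prosubstrate for NanoLuc; HEK293 cells preincubated 5 h, compound-treated at 37 C, and read at 0, 8, 16, 24, 32 and 40 h.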

[7] = qHTS RealTime-Glo MT Cell Viability Assay in HEK293 cells - 8 hour (AID 1224887); note: nearly all actives have a fitted effect of over 50% in size; note: potency is the fitted concentration of half-maximal effect
How it was run: (§4)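 Real-time viability in HEK293: signal arises when living cells convert a prosubstrate for NanoLuc in the medium, so luminescence tracks viable cell number. Compound (23 nL, DMSO) added 5 h post-seeding; kinetic reads at 0–40 h, 37 C.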

[8] = A CellTox Green Cytotoxicity Assay to monitor cytotoxicity in HEK293 cells - 16 hour (AID 1224888); note: nearly all actives have a fitted effect of over 35% in size; note: potency is the fitted concentration of half-maximal effect
How it was run: as §1

[9] = qHTS RealTime-Glo MT Cell Viability Assay in HepG2 cells - 0 hour (AID 1224889); note: nearly all actives have a fitted effect of over 50% in size
How it was run: as §3

[10] = A CellTox Green Cytotoxicity Assay to monitor cytotoxicity in HepG2 cells - 8 hour (AID 1224890); note: nearly all actives have a fitted effect of over 45% in size
How it was run: as §2

[11] = qHTS assay to identify small molecule antagonists of the androgen receptor (AR) signaling pathway using the MDA cell line in the presence of 0.5 nM R1881 - cell viability counter screen (AID 1259242); note: nearly all actives have a fitted effect of over 45% in size; note: potency is the fitted concentration of half-maximal effect
How it was run: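 Steps: plate MDA-kb2 cells, rest 5 hr at 37C without CO2; pin in compounds in DMSO; add R1881 to 0.5 nM final; incubate 16 hr; add CellTiter-Fluor, 30 min; read fluorescence.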

[12] = target: Androgen receptor (Homo sapiens) (UniProt P10275); experiment: qHTS assay to identify small molecule antagonists of the androgen receptor (AR) signaling pathway using the MDA cell line in the presence of 0.5 nM R1881 (AID 1259243); note: nearly all actives have a fitted effect of over 50% in size; note: potency is the fitted concentration of half-maximal effect
Sequence of Androgen receptor (Homo sapiens) (P10275 whole entry, looked up): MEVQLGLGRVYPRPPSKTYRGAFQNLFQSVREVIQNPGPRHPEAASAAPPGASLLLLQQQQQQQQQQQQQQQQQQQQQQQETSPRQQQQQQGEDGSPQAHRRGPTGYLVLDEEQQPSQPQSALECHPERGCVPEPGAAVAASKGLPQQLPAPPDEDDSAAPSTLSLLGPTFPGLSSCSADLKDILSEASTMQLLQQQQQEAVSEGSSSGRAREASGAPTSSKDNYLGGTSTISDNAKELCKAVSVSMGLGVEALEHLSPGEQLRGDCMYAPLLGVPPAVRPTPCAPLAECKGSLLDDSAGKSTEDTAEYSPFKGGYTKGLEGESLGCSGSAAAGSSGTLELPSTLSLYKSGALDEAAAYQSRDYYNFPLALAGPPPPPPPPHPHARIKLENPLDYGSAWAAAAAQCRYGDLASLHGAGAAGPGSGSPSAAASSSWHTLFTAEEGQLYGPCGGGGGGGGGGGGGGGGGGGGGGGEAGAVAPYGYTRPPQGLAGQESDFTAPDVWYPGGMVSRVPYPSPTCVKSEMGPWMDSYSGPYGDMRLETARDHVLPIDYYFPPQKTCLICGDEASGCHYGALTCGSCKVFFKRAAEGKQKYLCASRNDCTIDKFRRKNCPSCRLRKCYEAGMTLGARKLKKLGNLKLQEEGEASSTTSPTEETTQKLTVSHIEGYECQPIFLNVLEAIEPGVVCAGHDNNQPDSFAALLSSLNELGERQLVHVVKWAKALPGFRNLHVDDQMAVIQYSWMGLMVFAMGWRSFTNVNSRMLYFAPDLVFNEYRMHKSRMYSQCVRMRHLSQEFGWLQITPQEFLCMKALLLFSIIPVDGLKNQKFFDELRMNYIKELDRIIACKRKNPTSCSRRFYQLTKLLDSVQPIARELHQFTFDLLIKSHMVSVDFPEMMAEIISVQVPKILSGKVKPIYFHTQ
How it was run: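 Stably transfected MDA-kb2 cells express luciferase from an MMTV promoter bearing both AR and GR response elements. Compounds plus 0.5 nM R1881 (final) were incubated 16 hr at 37C without CO2, then luminescence measured.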

[13] = qHTS assay to identify small molecule HDAC inhibitors - cell viability counter screen (AID 1259365)
How it was run: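 HCT-116 wild-type, overnight attachment; 2hr drug exposure, 37C; CellTiter-Glo luminescent ATP readout after 30min RT.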

[14] = qHTS assay to identify small molecule antagonists of the sonic hedgehog signaling (Shh) pathway - cell viability counter screen (AID 1259367); note: nearly all actives have a fitted effect of over 55% in size; note: potency is the fitted concentration of half-maximal effect
How it was run: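 Cytotoxicity was assessed in parallel with Shh reporter activity by measuring live-cell protease fluorescence (CellTiter-Fluor) in NIH/3T3 cells stably carrying Gli1-Luc, treated with compound under conditioned medium stimulation for 23 hr plus 1 hr reagent incubation.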

[15] = target: Estrogen receptor (Homo sapiens) (UniProt P03372); experiment: qHTS assay to identify small molecule antagonists of the estrogen receptor alpha (ER-alpha) signaling pathway using the BG1 cell line in the presence of 0.1 nM 17-beta-estradiol (AID 1259244); note: nearly all actives have a fitted effect of over 50% in size; note: potency is the fitted concentration of half-maximal effect
Sequence of Estrogen receptor (Homo sapiens) (P03372 whole entry, looked up): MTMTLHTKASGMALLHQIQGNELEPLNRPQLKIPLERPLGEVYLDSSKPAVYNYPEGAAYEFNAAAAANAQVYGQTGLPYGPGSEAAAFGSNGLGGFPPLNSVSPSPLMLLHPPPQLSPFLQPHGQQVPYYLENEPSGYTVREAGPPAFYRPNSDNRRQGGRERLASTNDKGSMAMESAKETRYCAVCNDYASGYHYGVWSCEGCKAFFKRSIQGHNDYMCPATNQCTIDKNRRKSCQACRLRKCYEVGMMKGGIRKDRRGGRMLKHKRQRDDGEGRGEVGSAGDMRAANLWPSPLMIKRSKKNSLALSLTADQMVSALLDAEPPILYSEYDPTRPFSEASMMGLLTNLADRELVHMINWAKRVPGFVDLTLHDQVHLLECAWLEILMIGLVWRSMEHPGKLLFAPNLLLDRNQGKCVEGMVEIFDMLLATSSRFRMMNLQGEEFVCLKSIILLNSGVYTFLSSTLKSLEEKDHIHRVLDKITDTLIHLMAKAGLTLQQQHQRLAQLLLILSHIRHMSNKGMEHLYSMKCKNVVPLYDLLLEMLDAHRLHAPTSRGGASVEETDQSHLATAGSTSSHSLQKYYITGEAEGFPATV
How it was run: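 Antagonist mode: compounds in DMSO are pinned onto VM7Luc4E2 reporter cells, 0.1 nM final 17beta-estradiol is added, and after 22 h at 37C luciferase luminescence is measured with ONE-Glo.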

[16] = qHTS assay to identify small molecule HDAC inhibitors (AID 1259364);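 note: wild-type HCT-116 cells with endogenous class I/II HDAC activity; top concentration of the series differs between compounds; nearly all actives have a fitted effect of over 45% in size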
How it was run: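 Cells (HCT-116, wild type) are seeded at 1,500 per well, incubated overnight, treated with compound in DMSO for 2 hr, then developed with HDAC-Glo I/II reagent for 30 min at room temperature.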

[17] = qHTS assay to identify small molecule agonists of the sonic hedgehog signaling (Shh) pathway - cell viability counter screen (AID 1259366); note: nearly all actives have a fitted effect of over 50% in size; note: potency is the fitted concentration of half-maximal effect
How it was run: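 Compounds in DMSO were pin-transferred onto 3T3 Gli1-Luc cells that had settled 4hr; plates then stood 24hr at 37C and 5% CO2. One hour before the end, CellTiter-Fluor was added and fluorescence recorded.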

[18] = qHTS RealTime-Glo MT Cell Viability Assay in HEK293 cells - 0 hour (AID 1224880); note: top concentration of the series differs between compounds; nearly all actives have a fitted effect of over 45% in size
How it was run: as §4

[19] = qHTS assay to identify small molecule antagonists of the estrogen receptor alpha (ER-alpha) signaling pathway using the BG1 cell line in the presence of 0.1 nM 17-beta-estradiol - cell viability counter screen (AID 1259241); note: nearly all actives have a fitted effect of over 40% in size
How it was run: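 Following 5 days in phenol red-free medium with charcoal-stripped serum, VM7Luc4E2 cells received test compounds alongside 0.1 nM 17beta-estradiol (final) at 37C for 22 hr. Live cells were then quantified via protease-substrate fluorescence.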

Measured: Potency

COC1=CC(=O)O[C@@H](CCc2ccccc2)C1
active: [12] 40.1 µM
not listed: [15] | [16] | [17] | [18] | [19]
inactive: all other assays above

IC(I)=C(I)I
active: [1] 54.9 µM | [3] 13.8 µM | [4] 54.9 µM | [5] 0.776 µM | [6] 6.92 µM | [7] 17.4 µM | [8] 54.9 µM | [11] 61.1 µM | [12] 15.4 µM | [15] 27.3 µM | [17] 7.7 µM | [14] 17.2 µM
inactive: [2] | [16] | [13]

Clc1cccc2ccccc12
not listed: [1] | [12] | [15]
inactive: all other assays above

O=S(=O)(O)C(F)(F)C(F)(F)C(F)(F)C(F)(F)F
not listed: [2] | [6] | [7] | [12] | [15] | [18] | [19]
inactive: all other assays above

ClP(Cl)(Cl)(Cl)Cl
not listed: [1] | [3] | [5] | [6] | [9] | [11] | [12] | [15]
inactive: all other assays above

COC(C)(C)CCC[C@H](C)C/C=C/C(C)=C/C(=O)OC(C)C
not listed: [1] | [7] | [8] | [14] | [15] | [16]
inactive: all other assays above

CC(C)(OO)c1ccccc1
not listed: [9] | [12] | [18]
inactive: all other assays above
